# Screening results: PubChem, National Center for Advancing Translational Sciences (NCATS)
# Most compounds without a hit are left out; they make up all but 1.4% or so of the library.
# USP1-UAF1 inh: Inhibitors of USP1/UAF1: Primary Screen; AID 743255, 2014; recombinant USP1/UAF1, Ub-Rhodamine cleavage fluorescence; 390,000 compounds, 0.23% hits; Potency, µM (highest dose often 57.1 µM), for the others: at the highest dose activity change, negative = inhibition, usual class: inhibitors; note: % is set by controls: 0 for no effect and ±100 for the full control effect; nearly all actives have a fitted effect of over 60% in size
#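 High-throughput fluorogenic screen: 1nM USP1/UAF1 complex, Ub-Rho substrate 150nM final, 50mM HEPES pH 7.8 with 0.5mM EDTA, 0.1 mg/ml BSA, 1mM TCEP and 0.01% Tween-20.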
# EPAC1 antagonist: qHTS for Antagonist of cAMP-regulated guanine nucleotide exchange factor 3 (EPAC1): primary screen | AID 720709, 2013 | 360,000 compounds, 0.14% hits | EPAC1 GEF assay, Rap1b-BODIPY-GDP exchange fluorescence | Rap guanine nucleotide exchange factor 3 (Homo sapiens), O95398 | Potency, µM (series often up to 115 µM), without a hit: at the top dose activity change, negative = inhibition, hits mostly inhibitors;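 note: plate controls were vehicle for no effect and positive control for full effect; nearly all actives have a fitted effect of over 50% in size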
# EPAC2 antag: qHTS for Antagonist of cAMP-regulated guanine nucleotide exchange factor 2 (EPAC2): primary screen | Rap guanine nucleotide exchange factor 4 (Homo sapiens), Q8WZA2 | EPAC2 GEF exchange of Rap1B-BODIPY-GDP, fluorescence | Potency, µM (highest dose often 114 µM), without a hit: at the top dose activity, negative = inhibition, usual class: inhibitors | 360,000 compounds, 0.18% hits; note: % is set by controls: 0 for no effect and ±100 for the full control effect; nearly all actives have a fitted effect of over 45% in size
# EPAC1 ag: qHTS for Agonist of cAMP-regulated guanine nucleotide exchange factor 3 (EPAC1): primary screen; Rap guanine nucleotide exchange factor 3 (Homo sapiens), O95398; Potency, µM (top dose mostly 154 µM), without a hit: top-dose activation, usual class: activators; 360,000 compounds, 0.073% hits; EPAC1 agonist qHTS, biochemical assay; response scale: 100% = response to 6.5 mM cAMP; note: nearly all actives have a fitted effect of over 60% in size
#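 Nucleotide exchange by EPAC1 (100 nM) on Rap1B–BODIPY-GDP (250 nM) in the presence of 50 uM GDP is tracked fluorescently at 480/540 nm over 30 min. Signals are normalized to a 6.5 mM cAMP control.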
# EPAC2 agonist: qHTS for Agonist of cAMP-regulated guanine nucleotide exchange factor 4 (EPAC2): primary screen; Rap guanine nucleotide exchange factor 4 (Homo sapiens), Q8WZA2; EPAC2 activation, biochemical qHTS; response scale: 100% = 6.5 mM cAMP response; Potency, µM (top dose mostly 154 µM), for the others: at the highest dose activation, most hits filed as activators; 360,000 compounds, 0.079% hits; AID 720711, 2013; note: nearly all actives have a fitted effect of over 50% in size
#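 In this primary screen, activation is scored as increased exchange of BODIPY-GDP from Rap1B by 100 nM EPAC2, with 50 uM GDP as competitor. Signal is normalized to the 6.5 mM cAMP agonist control.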
# BRCA1 expr up: qHTS Assay to Identify Small Molecule Activators of BRCA1 Expression | MCF7-BRCA1-FFLuc reporter, luminescence, 48 h; response scale: scaled: vehicle 0%, 10 µM genistein 100% | 380,000 compounds, 1.1% hits | Potency, µM (highest dose often 46.1 µM), without a hit: at the highest dose activation, usual class: activators | AID 624202, 2012; note: nearly all actives have a fitted effect of over 80% in size
#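 Luminescence from a BRCA1-driven firefly luciferase in MCF7 cells was the read-out, taken 15 min after substrate addition following 48 h compound exposure at 37 °C. Data were normalized to a 10 microM genistein control and DMSO vehicle.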
# Active calls of the source: *; ? = inconclusive; / = no result given. Calls come from the whole dose curve; as a rule, active = well fitted curve in the direction sought with a large enough effect; inconclusive = small, poorly fitted or top-dose-only effect, or another doubt; inactive = no such curve, though single readings can be large; an effect the other way counts as inactive or inconclusive. Potency is the fitted concentration of half-maximal effect.
SMILES,USP1-UAF1 inh,EPAC1 antagonist,EPAC2 antag,EPAC1 ag,EPAC2 agonist,BRCA1 expr up
COc1cccc(N=Cc2c(O)n(-c3cccc(C)n3)c(=O)c3ccccc23)c1,-16.1%,-11.8%,-2.5%,10.1%,8.7%,1.0%
N#C/C(=C/c1ccc(N2CCOCC2)o1)c1ccc(Cl)cc1,28.2µM*,3.3%,21.1%,17.6%,-88.3%,49.6%
Cc1ccc(CCNC(=O)c2sc3nc4n(c(=O)c3c2C)CCCC4)cc1,-13.1%,/,/,/,/,/
COc1ccc(CCNC(=O)C2CCCN2C(=O)Nc2cccc(OC)c2)cc1 (stereo not given),-21.0%,9.8%,5.4%,7.1%,7.2%,-29.8%
CN(C(=O)c1cccc(Br)c1)C1CCS(=O)(=O)C1 (stereo not given),-25.3%,-10.9%,2.2%,4.5%,7.1%,5.2%
CN1CCN(/N=C/c2ccc(N(c3ccccc3)c3ccccc3)cc2)CC1,-5.9%,-5.9%,-16.3%,9.4%,22.3%,-84.1%
CCOc1ccc(N(C)c2ccc(/C=C3/SC(=S)NC3=O)cc2)cc1,?,-28.5%,3.9%,-7.4%,1.5%,-0.1%
N#C/C(=C\c1ccc(F)cc1)C(=O)Nc1ccccn1,-14.5%,-7.0%,1.4%,0.8%,4.1%,-10.1%
COC(=O)c1c(-c2cccnc2)csc1NC(=O)c1ccc2c(c1)OCO2,-17.6%,-13.7%,-0.3%,-10.1%,3.7%,2.24µM*
CC(C)(C)CNC(=O)c1cccc2c1C(=O)c1ccc(N3CCCC3)cc1S2(=O)=O,?,35.6%,17.8%,?,25.9%,-29.7%
Nc1nc(-c2ccccc2Cl)cs1,-19.0%,11.9%,13.9%,6.1%,3.1%,10µM*
O=C(Cc1nc2ccccc2[nH]c1=O)c1ccccc1,31.6µM*,3.1%,32.4%,1.1%,?,5.62µM*
CN1CC=C2C(C#N)=C(N)C(C#N)(C#N)C(CCc3ccccc3)C2C1 (stereo not given),?,?,44.7µM*,?,50.1µM*,-49.0%
CCN1C(=O)/C(=C/C=C2/CCCN2C)OC1=S,?,1.5%,18.2%,-2.1%,4.1%,7.08µM*
Cc1cnc(NC(=O)/C=C/c2ccc(Br)o2)s1,-23.8%,1.4%,-4.7%,7.2%,-12.4%,0.0%
CN(C(=O)c1ccc(-c2ccccc2)cc1)C1CCCCC1,-18.4%,7.1%,6.7%,1.9%,-0.1%,2.82µM*
O=C(NCc1ccc2c(c1)OCO2)Nc1ccc(Cl)cc1,-7.4%,0.8%,3.9%,2.7%,10.3%,11.2µM*
CN(C(=O)c1cc(-c2ccc3c(c2)OCO3)on1)c1ccccc1,-13.9%,-14.6%,-21.3%,2.5%,6.5%,2.82µM*
O=C(O)c1ccc(-c2ccc(/C=c3/sc4nc5ccccc5n4c3=O)o2)cc1Cl,28.2µM*,31.4%,-0.4%,23.2%,-54.0%,-15.0%
N/C(=N\OC(=O)Cc1ccccc1)c1ccccn1,4.3%,0.0%,8.0%,-2.5%,3.5%,?
O=c1/c(=C\c2cccnc2)sc2nc3ccccc3n12,-8.7%,15.3%,11.2%,-7.0%,-3.9%,12.6µM*
O=C1C[C@H]2[C@H](CO)[C@@H](OC(=O)c3ccc(-c4ccccc4)cc3)C[C@H]2O1,-13.2%,-21.7%,3.1%,-2.4%,3.4%,12.6µM*
CC(OC(=O)CNC(=O)c1ccccc1F)C(=O)Nc1nc(-c2ccccc2)cs1 (stereo not given),-17.5%,-6.7%,0.2%,-0.3%,4.2%,6.31µM*
O=C(O)c1cccc2c1C(=O)c1ccccc1-2,-19.0%,-10.3%,5.4%,4.7%,13.2%,0.5%
COc1ccc(-c2cn(Cc3ccc(C)cc3)nn2)cc1,?,8.9%,14.6%,-8.7%,3.1%,8.91µM*
